# Data taken from PubChem BioAssay (NCATS).
# Where “and” joins values, the source holds several entries; their conditions need not be identical. Equal values may be shown once. Unmarked numbers belong to inactive results. Results filed as inconclusive are left out. Entries that show only a call come without a potency. Calls of active or inactive are those of the source. Unless noted, the call rests on the fitted dose curve; in most records, active means well fitted curve in the direction sought with a large enough effect; inconclusive means small, poorly fitted or top-dose-only effect, or another doubt; inactive means no such curve, though single readings can be large; an effect the other way counts as inactive or inconclusive.
# Assays:
# [1] = target: Glucocorticoid receptor (Homo sapiens) (UniProt P04150); experiment: GR-GFP Redistribution (AID 450;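 active means compounds whose dose series gives a full or clear partial fitted curve of increased nuclear translocation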; further: potency means the concentration at half of the fitted maximal effect); details: U2OS GR-GFP nuclear translocation, laser cytometry, 2 h
# Glucocorticoid receptor (Homo sapiens), sequence (P04150 whole entry, looked up, the tested form may be a part): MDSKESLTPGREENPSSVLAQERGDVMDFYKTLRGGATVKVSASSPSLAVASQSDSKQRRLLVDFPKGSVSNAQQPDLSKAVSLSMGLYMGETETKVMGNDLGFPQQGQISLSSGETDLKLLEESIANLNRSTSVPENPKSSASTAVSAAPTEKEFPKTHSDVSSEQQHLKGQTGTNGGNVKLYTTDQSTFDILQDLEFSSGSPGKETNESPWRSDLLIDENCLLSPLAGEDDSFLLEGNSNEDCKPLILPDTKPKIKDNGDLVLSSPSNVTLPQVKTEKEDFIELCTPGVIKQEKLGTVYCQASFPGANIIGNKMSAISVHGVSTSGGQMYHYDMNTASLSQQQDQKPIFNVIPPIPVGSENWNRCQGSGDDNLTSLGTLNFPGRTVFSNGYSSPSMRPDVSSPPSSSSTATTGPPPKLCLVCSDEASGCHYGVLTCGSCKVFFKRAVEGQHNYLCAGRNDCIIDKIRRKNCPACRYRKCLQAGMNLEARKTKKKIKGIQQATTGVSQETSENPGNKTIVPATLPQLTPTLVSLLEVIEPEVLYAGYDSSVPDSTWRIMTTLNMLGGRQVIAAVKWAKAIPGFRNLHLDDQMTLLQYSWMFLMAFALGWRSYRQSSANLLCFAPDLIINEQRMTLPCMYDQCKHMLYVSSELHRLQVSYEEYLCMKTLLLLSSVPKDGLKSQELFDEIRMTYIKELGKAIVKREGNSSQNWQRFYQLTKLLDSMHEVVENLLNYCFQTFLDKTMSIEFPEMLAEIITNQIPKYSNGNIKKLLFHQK
# [2] = target: Glucocorticoid receptor (Homo sapiens) (UniProt P04150); experiment: GR-EFC Redistribution (AID 451; calls by dose curve; further: potency means the concentration at half of the fitted maximal effect); details: CHO-K1 GR-EFC translocation, beta-gal luminescence, 2 h
# Summary of the method: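 Translocation of GR-ED fusion to nuclear EA restores b-gal, read by luminescence after 1 h room-temperature detection. Engineered CHO-K1 biosensor cells, 1,000/well, exposed 2 h at 37 C to titrations up to 46 uM final.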
# [3] = target: 3',5'-cyclic-AMP phosphodiesterase 4B (Homo sapiens) (UniProt Q07343); experiment: qHTS Assay for Inhibitors of PDE-IV (AID 607; active means well fitted activation curve with a large enough effect in the main read-out, with a control signal flat, not every such curve was filed as active); details: HEK293 ACTOne CNG channel cells, membrane potential fluorescence; series mostly up to 22.9 µM
# 3',5'-cyclic-AMP phosphodiesterase 4B (Homo sapiens), sequence (Q07343 whole entry, looked up): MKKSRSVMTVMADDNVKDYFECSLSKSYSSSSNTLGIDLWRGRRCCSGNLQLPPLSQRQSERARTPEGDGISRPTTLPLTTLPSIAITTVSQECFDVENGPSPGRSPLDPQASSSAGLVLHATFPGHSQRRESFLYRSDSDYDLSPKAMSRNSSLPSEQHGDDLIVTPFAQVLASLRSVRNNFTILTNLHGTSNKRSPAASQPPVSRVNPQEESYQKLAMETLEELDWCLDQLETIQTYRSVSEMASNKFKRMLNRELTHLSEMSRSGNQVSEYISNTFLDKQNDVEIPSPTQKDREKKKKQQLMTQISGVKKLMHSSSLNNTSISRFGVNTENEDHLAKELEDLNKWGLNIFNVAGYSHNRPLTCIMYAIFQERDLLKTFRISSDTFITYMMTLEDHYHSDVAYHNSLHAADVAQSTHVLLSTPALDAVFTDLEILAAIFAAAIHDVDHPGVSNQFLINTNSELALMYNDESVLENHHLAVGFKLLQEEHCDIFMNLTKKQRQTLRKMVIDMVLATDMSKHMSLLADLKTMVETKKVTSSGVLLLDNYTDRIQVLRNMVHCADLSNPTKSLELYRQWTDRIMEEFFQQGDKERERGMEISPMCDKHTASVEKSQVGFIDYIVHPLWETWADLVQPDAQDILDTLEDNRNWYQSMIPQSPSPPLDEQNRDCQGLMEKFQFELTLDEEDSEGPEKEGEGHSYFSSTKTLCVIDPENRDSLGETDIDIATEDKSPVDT
# Summary of the method: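 Cell-based read-out of cAMP via a modified cyclic nucleotide-gated channel and membrane potential dye (535/590 nm) in HEK293 cells expressing PDE4 endogenously. Compounds tested up to 22.9 uM final; 100 uM RO 20-1724 reference.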
# [4] = target: Mitogen-activated protein kinase 10 (Mus musculus) (UniProt Q61831); experiment: JNK3 AlphaScreen Assay (AID 530; active means well fitted curve in either direction with a large enough effect, not every such curve was filed as active;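 further: kinase came from lysate of stimulated human HepG2 cells; signal reports phosphorylation of biotinylated GST-cJun 1-79 at Ser73 with 10 µM ATP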); details: JNK3 lysate, c-Jun phosphorylation; series mostly up to 57.1 µM
# Summary of the method: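 Room-temperature AlphaScreen kinase assay; pre-activated HepG2 lysate as JNK3 source, biotin-GST-cJun(1-79) substrate, 10 uM ATP, compound 15 min preincubation.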
# [5] = Cell Viability - N2a (AID 540); details: N2a mouse neuroblastoma cell viability; at 92.2 µM (top of the series); further: nearly all actives have a fitted effect of over 45% in size
# Summary of the method: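 Mouse neuroblastoma N2a cells (1500/well) were preincubated 5 hr at 37 °C, then exposed to compounds for 40 hr at 37 °C in complete medium. Viability was read as intracellular ATP by CellTiter-Glo luminescence; AC50 from Hill fits.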
# [6] = Cell Viability - NIH 3T3 (AID 541); details: NIH 3T3 cell viability, qHTS; series mostly up to 92.2 µM; further: nearly all actives have a fitted effect of over 25% in size
# Summary of the method: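 NIH 3T3 mouse embryo fibroblasts (1000 cells/well) were plated in complete medium and treated with compound for 40 hr at 37 °C. Viability was read as intracellular ATP by CellTiter-Glo luminescence; AC50 values came from Hill-equation fits of concentration-response data.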
# [7] = Cell Viability - HUV-EC-C (AID 542); details: HUV-EC-C endothelial cell viability, qHTS; series mostly up to 92.2 µM; further: nearly all actives have a fitted effect of over 35% in size
# Summary of the method: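 HUV-EC-C normal human vascular endothelial cells, 1000 cells/well, pre-incubated 5 hr at 37 °C, then exposed to compounds for 40 hr at 37 °C in complete medium. Viability measured as intracellular ATP by CellTiter-Glo luminescence; AC50 from Hill fits.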
# [8] = Cell Viability - H-4-II-E (AID 543); details: H-4-II-E rat hepatoma viability; series mostly up to 92.2 µM; further: nearly all actives have a fitted effect of over 35% in size
# Summary of the method: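 Rat hepatoma H-4-II-E cells (1500/well) were plated, incubated 5 hr at 37 °C, then exposed to compounds for 40 hr at 37 °C. Cellular ATP was read by CellTiter-Glo luminescence; AC50 came from Hill-equation fits of concentration-response data.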
# [9] = Cell Viability - SH-SY5Y (AID 544); details: SH-SY5Y neuroblastoma cell viability; at 92.2 µM (top of the series); further: nearly all actives have a fitted effect of over 55% in size
# Summary of the method: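 Human neuroblastoma SH-SY5Y cells (1500/well) in complete medium were exposed to compounds for 40 hr at 37 °C; intracellular ATP was then quantified by CellTiter-Glo luminescence after 20 min at room temperature. AC50 came from Hill-equation concentration-response fits.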
# [10] = Cell Viability - Renal Proximal Tubule (AID 545); details: renal proximal tubule cells viability, primary cells of rat origin; series mostly up to 91.7 µM; further: nearly all actives have a fitted effect of over 40% in size
# Summary of the method: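 In this qHTS format, normal rat kidney-derived proximal tubule cells in complete culture medium receive compound titrations, then sit 40 hours at 37 °C before luciferase-based ATP quantitation; potency is reported as AC50 from concentration-response curves.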
# [11] = Cell Viability - Mesenchymal (AID 546); details: mesenchymal cells viability, qHTS; at 91.7 µM (top of the series);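 further: cells exposed to compound for 40 hours before reading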
# Summary of the method: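 AC50 values reflect the drop in intracellular ATP in a human kidney mesenchymal line derived from normal glomeruli. Treatment lasts 40 hr at 37 °C in complete medium, and the signal comes from CellTiter-Glo luminescence.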
# [12] = Cellular Toxicity (caspase-3) HepG2 (AID 654); details: HepG2 caspase-3 activation, luminescence, 0% = DMSO only, 100% = tamoxifen; series mostly up to 92.2 µM;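 further: cells exposed to compound for 16 hours before reading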
# Summary of the method: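 HepG2 cells (1500/well) in complete medium were treated with compounds for 16 hr at 37 °C. Caspase-3/7 activity was then read as luminescence from peptide-aminoluciferin cleavage. AC50 came from Hill fits, normalized to DMSO and 100 uM tamoxifen.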
# [13] = Cellular Toxicity (caspase-3) Jurkat (AID 655); details: Jurkat caspase-3 activation, luminescence; caspase-3 activation: at 92.2 µM (top of the series), DMSO = 0%, tamoxifen = 100%;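 further: cells exposed to compound for 16 h at 37 °C before reading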
# Summary of the method: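 qHTS in human Jurkat T-cell leukemia line: 16 hr compound treatment at 37 °C, caspase-3/7 activity measured by Caspase-Glo luminescence. AC50 derived from Hill equation.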
# [14] = Cellular Toxicity (caspase-3) HUV-EC-C (AID 656); details: HUV-EC-C cells, caspase-3 activation (apoptosis), vehicle = 0, 100 µM tamoxifen = 100%; series mostly up to 92.2 µM
# Summary of the method: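 Concentration-dependent caspase 3/7 induction was assessed in HUV-EC-C cells exposed for 16 hours. Data scaled between DMSO and tamoxifen (100 uM) controls.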
# [15] = Cellular Toxicity (caspase-3) BJ (AID 658); details: BJ fibroblasts, luminescence, normalized: DMSO 0%, staurosporine 100%; series mostly up to 91.7 µM
# Summary of the method: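 Readout: Caspase-Glo 3/7 luminescence increase in BJ cells after 16 hr treatment at 37 °C. Staurosporine and tamoxifen served as positive controls; AC50 values came from Hill modelling of data normalized to DMSO and 10 uM staurosporine.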
# [16] = Cellular Toxicity (caspase-3) MRC-5 (AID 659); details: MRC-5 cells, luminescence, normalized: DMSO 0%, 10 µM staurosporine 100%; series mostly up to 91.7 µM
# Summary of the method: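 Concentration-dependent caspase 3/7 activation is measured in human normal lung fibroblasts (MRC-5) following 16-hour treatment. AC50 values come from standard Hill-equation modeling of luminescence normalized to DMSO and 10 uM staurosporine.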
# [17] = Cellular Toxicity (caspase-3) Mesangial (AID 660); details: mesangial cells, normalized: DMSO 0%, 100 µM tamoxifen 100%; series mostly up to 91.7 µM;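 further: cells exposed to compound for 16 h before the caspase read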
# Summary of the method: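 Human renal glomerular mesangial cells (1000/well) were treated with compounds for 16 h at 37 °C in complete medium, then caspase 3/7 activity was read by Caspase-Glo luminescence. Data were normalized to DMSO and 100 uM tamoxifen; AC50 from Hill fits.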
# [18] = Cellular Toxicity (caspase-3) H-4-II-E (AID 663); details: H-4-II-E rat hepatoma, scaled: DMSO 0%, 100 µM tamoxifen 100%; series mostly up to 92.2 µM;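 further: cells exposed to compound for 16 hr before readout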
# Summary of the method: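 Apoptosis induction is scored as increased luminescence from caspase 3/7 substrate cleavage in rat hepatoma H-4-II-E cells exposed to compound for 16 hr. Activity is scaled between DMSO and 100 uM tamoxifen.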
# [19] = Cellular Toxicity (caspase-3) Hek293 (AID 664); details: HEK293 caspase-3 activation, DMSO = 0%, 100 µM tamoxifen = 100%; series mostly up to 92.2 µM;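 further: cells exposed to compound for 16 h at 37 °C before readout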
# Summary of the method: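 HEK293 cells were exposed to compounds in complete medium for 16 hr at 37 °C, then caspase-3/7 activity was read by Caspase-Glo 3/7 luminescence after 20 min at room temperature. Data normalized to DMSO and 100 uM tamoxifen; AC50 from Hill fits.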
# [20] = Cellular Toxicity (caspase-3) Renal Proximal Tubule (AID 667); details: renal proximal tubule cells, primary cells freshly taken from rat, solvent-only wells 0%, staurosporine 100%; series mostly up to 91.7 µM;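 further: cells exposed to compound for 16 hours at 37 °C before detection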
# Summary of the method: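 Caspase-Glo 3/7 read-out, rat primary kidney proximal tubule cells. Compound exposure 16 h, 37 °C; detection after 1 h at RT. Activity scaled to DMSO and 10 uM staurosporine.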
smiles,measurement,setting,value
Cc1c(C)c2c(c(C)c1O)CC[C@@](C)(CCC[C@@H](C)CCC[C@@H](C)CCCC(C)C)O2,Potency,[1],> 20.6 µM
same,Potency,[2],> 20.6 µM
same,outcome,[3],inactive
CCCCCCCC/C=C\CCCCCCCC(=O)O,outcome,[4],inactive
same,"activity change, negative = cytotoxicity",[5],-2.98%
same,outcome,[6],inactive
same,Potency,[7],inactive
same,Potency,[8],inactive
same,"viability change, negative = cytotoxic",[9],3.98%
same,outcome,[10],inactive
same,"activity change, negative = cytotoxicity",[11],16.2%
same,outcome,[12],inactive
same,caspase-3 activation,[13],1.62%
same,outcome,[14],inactive
same,outcome,[15],inactive
same,outcome,[16],inactive
same,outcome,[17],inactive
same,outcome,[18],inactive
same,outcome,[19],inactive
same,outcome,[20],inactive
CC(Cc1ccc(O)c(O)c1)C(C)Cc1ccc(O)c(O)c1 (stereo not drawn),Potency,[1],> 20.6 µM
CC(=O)OCC(=O)[C@@]12OC3(CCCC3)O[C@@H]1C[C@H]1[C@@H]3CCC4=CC(=O)C=C[C@]4(C)[C@@]3(F)[C@@H](O)C[C@@]12C,Potency,[1],0.000571 µM (active)
Cc1ccccc1,outcome,[4],inactive
same,"activity change, negative = cytotoxicity",[5],5.04% and 4.17%
same,outcome,[6],inactive
same,Potency,[7],inactive
same,Potency,[8],inactive
same,"viability change, negative = cytotoxic",[9],-8.19% and -6.58%
same,outcome,[10],inactive
same,"activity change, negative = cytotoxicity",[11],6.68% and 3.68%
same,outcome,[12],inactive
same,caspase-3 activation,[13],-1.43% and -0.873%
same,outcome,[14],inactive
same,outcome,[15],inactive
same,outcome,[16],inactive
same,outcome,[17],inactive
same,outcome,[18],inactive
same,outcome,[19],inactive
same,outcome,[20],inactive
Nc1c(Br)cc(Br)cc1CNC1CCC(O)CC1 (stereo not drawn),Potency,[1],> 20.6 µM
same,Potency,[2],> 20.6 µM
same,outcome,[4],inactive
same,outcome,[3],inactive
CN1Cc2c(N)cccc2C(c2ccccc2)C1 (stereo not drawn),Potency,[1],> 20.6 µM
CC1=C2[C@@H]([C@H](C)CC[C@H]2/C=C(\C)C(=O)O)[C@H](O)C1,outcome,[4],inactive
same,"activity change, negative = cytotoxicity",[5],6.2%
same,outcome,[6],inactive
same,Potency,[7],inactive
same,Potency,[8],inactive
same,"viability change, negative = cytotoxic",[9],-4.63%
same,outcome,[10],inactive
same,"activity change, negative = cytotoxicity",[11],8.87%
same,outcome,[12],inactive
same,caspase-3 activation,[13],0.468%
same,outcome,[14],inactive
same,outcome,[15],inactive
same,outcome,[16],inactive
same,outcome,[17],inactive
same,outcome,[18],inactive
same,outcome,[19],inactive
same,outcome,[20],inactive
CC(O)CO (stereo not drawn),outcome,[4],inactive
same,"activity change, negative = cytotoxicity",[5],-4.29% and -9.5%
same,outcome,[6],inactive
same,Potency,[7],inactive
same,Potency,[8],inactive
same,"viability change, negative = cytotoxic",[9],-13.2% and -4.54%
same,outcome,[10],inactive
same,"activity change, negative = cytotoxicity",[11],1.55% and 7.01%
same,outcome,[12],inactive
same,caspase-3 activation,[13],1.29% and 0.367%
same,outcome,[14],inactive
same,outcome,[15],inactive
same,outcome,[16],inactive
same,outcome,[17],inactive
same,outcome,[18],inactive
same,outcome,[19],inactive
same,outcome,[20],inactive
